High-throughput results: PubChem, National Center for Advancing Translational Sciences (NCATS)
This is one part of a sample in which hits are shown more often than they occur.
Pf Dd2 inh: inhibitors of Plasmodium falciparum Dd2 growth; Potency, µM (titrated, usually from 28.9 µM), without a hit: top-dose activity, negative = inhibition, actives largely listed as inhibitors; AID 1347417; actives 4.3% (n = 120,000); P. falciparum Dd2 growth, SYBR Green, 72 h; active = well fitted inhibition curve with a large enough effect;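 also: plate controls were DMSO vehicle for no effect and reference drug for full effect; nearly all actives have a fitted effect of over 65% in size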
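Readout: SYBR Green fluorescence, 485 nm excitation, 535 nm emission, after ~16 h lysis at 37C. Before that, Dd2-infected red cells (2.5% hematocrit) grew 72 h with compound, 29 uM top final concentration.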
An asterisk follows results filed as active; i = inactive; [ ] = remark or other dose. Potency is read from the fitted curve at half-maximal effect.

SMILES	Pf Dd2 inh
Cc1ccc(-n2ncc(C(=O)NCc3cccs3)c2C2CCN(C(=O)OC(C)(C)C)CC2)cc1	i
Cn1c(C(=O)N2CCCC2)cc2c1CCN(Cc1ccccc1)C2	-6%
O=C(Nc1ccc2ncnc(N3CCCCC3)c2c1)c1ccc(F)c(F)c1	-7%
Cc1oc2c(c1C(=O)N(C)CCc1ccccn1)CN(Cc1cccc(F)c1)CC2	-26%
COc1ccccc1NC(=O)Cn1nc2c(cc1=O)CCCC2	-12%
COc1cc(C(=O)Nc2nc3c(s2)Cc2c(Br)ccc(OC)c2-3)cc(OC)c1OC	3.2µM*
COc1cccc(C(=O)N[C@@H]2CN(c3ccccn3)C[C@H]2CN(C)C)c1OC	-1%
CCC(=O)N1CCc2cc(Br)cc(S(=O)(=O)N3CCCC(C(=O)Nc4cccc(F)c4)C3)c21 (stereo not given)	3.5µM*
O=C(O)CCC(=O)N1Cc2ccccc2CC2(CCCCN2Cc2ccncc2)C1 (stereo not given)	13%
Cc1nn(CCC#N)c(C)c1[C@@H]1C=C[C@@H](NC(=O)Nc2ccccc2)C1	-16%[44.1 µM]
O=C(CCc1nc2ccccc2[nH]c1=O)N1CCN(CCn2cncn2)CC1	9%
C#C[C@H]1CN2CC[C@H]1C[C@@H]2CNS(=O)(=O)c1cccc(F)c1	8.9µM*
CC[C@H]1CN2CC[C@H]1C[C@@H]2CNS(=O)(=O)c1cccs1	-5%[44.1 µM]
CCC1(N2CCN(C(=O)c3ccc(N(C)C)cc3)CC2)CCN(C(=O)NC)C1 (stereo not given)	-18%
Cc1nc(-c2ccc(F)cc2)cc([C@H]2CN3CC[C@H]2C[C@@H]3CNC(=O)c2ccco2)n1	i
COc1ccc(NC(=O)c2ccc3c(c2)C(O)CCCCCN3C)cn1 (stereo not given)	-40%
O=C1NCCCCCCN(Cc2ccncc2)[C@@H]2CN(C(=O)c3ccsc3)CC[C@@H]12	-15%
Cn1cnc(S(=O)(=O)N2CCC[C@H](n3c(=O)n(C)c4cccnc43)C2)c1	-2%
Cc1ccc(S(=O)(=O)NC[C@H]2C[C@@H]3CCN2C[C@@H]3c2cc(-c3ccccc3Br)nc(C)n2)cc1	i
Cc1cn2nc(C(=O)N3CCCCC3)cc2c(N(C)Cc2ccccc2)n1	7.1µM*
O=C(NC1CC1)[C@@H]1CN(Cc2ccc(OC(F)(F)F)cc2)C[C@H]1CO	13µM*
COc1ccccc1C(=O)Nc1ccc2ncnc(N3CCCCC3)c2c1	i
O=C(CCc1ccccc1)NCCC1CCN(C(=O)Nc2ccccc2)CC1	i
CC(=O)NC1CC2(CCN(C(=O)CCC(=O)OC(C)(C)C)CC2)Oc2ccccc21 (stereo not given)	5%
Cc1ncsc1CN1CCCN(S(=O)(=O)c2ccccc2)CCC(=O)NCC1	-21%
SMILES	Pf Dd2 inh
Cc1ccc(SC2CCN(Cc3cc4n(n3)CCNC4)CC2)cc1	10µM*
O=C1CC(c2ccccc2)N(Cc2ccc(C(F)(F)F)cc2)CCCCCN1 (stereo not given)	-13%
CC1(c2ccccc2)N(Cc2ccc(O)cc2)C(=O)OC12CCN(CC1CC1)CC2 (stereo not given)	i
COc1ccccc1C(=O)N1CCC2(CC1)c1nccn1-c1ccccc1CN2CC(C)C	0.89µM*
CCC(=O)N1CCC2(CC1)NCCc1c2[nH]c2ccc(OC)cc12	-13%
CNC(=O)[C@@H](c1ccccc1OC)N1CCC[C@H]1C(=O)N1CCOCC1	1%[44.1 µM]
COc1ccc(Cl)cc1Nc1ncnc2c1c(-c1ccccc1)cn2-c1ccccc1	-4%
CCCS(=O)(=O)NC[C@H]1C[C@@H]2CCN1C[C@@H]2c1cc(-c2ccccc2Br)nc(C)n1	i
COCC1(C(=O)N2CCN(c3cc(C4CC4)ncn3)CC(O)C2)CC1 (stereo not given)	8%
CC(=O)N1CC2(Cc3ccccc31)CN(C(=O)c1ccc(C(F)(F)F)cc1)C2	-28%
Cc1noc(C)c1-c1cc2cc(CNC3CC3)oc2c(NC2CCN(C)CC2)n1	-14%[44.1 µM]
CC(C)(C)c1cc(CC2(NCc3ccc(Cl)cc3)COC2)no1	-11%[44.1 µM]
Cc1cccc(C)c1OCCn1c(C2CC(=O)N(Cc3ccc(F)cc3)C2)nc2ccccc21 (stereo not given)	2.5µM*
Cc1ccc(NC(=O)N2CCN3CCCCC3C2)cc1F (stereo not given)	-14%
Cc1nc(-c2cccs2)cc([C@H]2CN3CC[C@H]2C[C@@H]3CNC(=O)N2CCOCC2)n1	i
Cn1nc(-c2ccc3ccccc3c2)cc1[C@H]1CN2CC[C@H]1C[C@@H]2CNC(=O)NCc1ccccc1	7.9µM*
CCN1C(=O)C(CC(=O)NC2CCCCC2)Sc2ncccc21 (stereo not given)	6%
Cc1cc(C[C@@H]2COC[C@@H]2NC(=O)CCCn2cncn2)on1	16%
O=C(O)Cn1ccc2cc(OCCc3cccc(-c4ccc(F)cc4F)c3)cnc21	i
COCc1cccc(C(=O)NC2CC(c3nnc(CN(C)C)n3C)C2)n1 (stereo not given)	-7%
COCc1ccc2c(c1)c(OC(C)(C)C(=O)Nc1ccn(C)n1)nn2Cc1cccc(OC)c1	-6%
Cc1cc2[nH]c(=O)c(=O)[nH]c2cc1S(=O)(=O)N1CCN(c2ccccc2F)CC1	9%
